The supplement of paper PMC9262897, “Low-cost anti-mycobacterial drug discovery using engineered E. coli” (Nature Communications, 2022)
Counter-ions that a name gives are not always drawn. ± gives the standard deviation of the averaged measurements.

What was measured:
Assay in all cases: growth (OD600 after 10 h); higher = more growth (less inhibition)
[1] = tested on: E. coli TESEC Alr+ wild-type control; settings: compound 0.1 mM; raw OD600 reference: median of DMSO wells 0.241, cell-free background 0.041
Method: (§1)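 TESEC Mtb Alr E. coli, or the Alr+ wild-type control, in 384-well plates with Prestwick library compounds at 0.1 mM and 1% DMSO, across arabinose induction levels of 1E3 to 1E7 nM. Growth is read as OD600 after 10 h at 37 °C in triplicate biological replicates.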

[2] = tested on: E. coli TESEC Mtb Alr; settings: compound 0.1 mM
Method: as §1

[3] = tested on: E. coli TESEC Mtb Asd; settings: compound 0.1 mM
Method: (§2)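 TESEC E. coli strains in which the native enzyme is deleted and replaced by arabinose-inducible Mtb Asd, DapB, CysH or TrpD, each grown in its selective medium. Strains were screened against the Prestwick library at 0.1 mM and 1% DMSO in 384-well format at low and high arabinose induction. Growth is read as OD600 after 10 h in triplicate.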

[4] = tested on: E. coli TESEC Mtb DapB; settings: compound 0.1 mM
Method: as §2

[5] = tested on: E. coli TESEC Alr+ wild-type control; settings: compound 0.1 mM; raw OD600 reference: median of DMSO wells 0.49, cell-free background 0.052
Method: (§3)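 TESEC Mtb Alr E. coli (ΔaraC ΔtolC ΔentC Δalr ΔdadX, arabinose-inducible Mtb Alr) or the Alr+ wild-type control strain, grown in defined M9-fructose medium without D-alanine in 96-well plates with Prestwick library compounds at 0.1 mM and 1% DMSO. Low Alr induction is 0.1 µM arabinose and high induction is 10 mM arabinose.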

[6] = tested on: E. coli TESEC Mtb Alr; settings: compound 0.1 mM; remark: listed apart in the source
Method: as §3

[7] = arabinose 1000 nM, raw OD600 reference: median of DMSO wells 0.294, cell-free background 0.041
[8] = arabinose 10000 nM, raw OD600 reference: median of DMSO wells 0.264, cell-free background 0.041
[9] = arabinose 100000 nM, raw OD600 reference: median of DMSO wells 0.201, cell-free background 0.041
[10] = arabinose 1000000 nM, raw OD600 reference: median of DMSO wells 0.193, cell-free background 0.041
[11] = arabinose 10000000 nM, raw OD600 reference: median of DMSO wells 0.146, cell-free background 0.041
[12] = arabinose induction (level): High, raw OD600 reference: median of DMSO wells 0.331, cell-free background 0.041
[13] = arabinose induction (level): Low, raw OD600 reference: median of DMSO wells 0.417, cell-free background 0.041
[14] = arabinose induction (level): High, raw OD600 reference: median of DMSO wells […], cell-free background 0.041
[15] = arabinose induction (level): Low, raw OD600 reference: median of DMSO wells 0.227, cell-free background 0.041
[16] = arabinose 100 nM, raw OD600 reference: median of DMSO wells 0.413, cell-free background 0.052
[17] = arabinose 10000000 nM, raw OD600 reference: median of DMSO wells […], cell-free background 0.052

Row | SMILES | growth [1] | growth [2, 7] | growth [2, 8] | growth [2, 9] | growth [2, 10] | growth [2, 11] | growth [3, 12] | growth [3, 13] | growth [4, 14] | growth [4, 15] | growth [5] | growth [6, 16] | growth [6, 17]
1 | CCn1cc(C(=O)O)c(=O)c2cnc(N3CCCC3)nc21 [Piromidic acid] | 0.228 ± 0.0041 | 0.314 ± 0.026 | 0.267 ± 0.0056 | 0.161 ± 0.019 | 0.182 ± 0.0092 | 0.145 ± 0.0049 | 0.288 ± 0.037 | 0.432 ± 0.015 | 0.208 ± 0.016 | 0.239 ± 0.025 | 0.144 ± 0.003 | 0.12 ± 0.021 | 0.105 ± 0.015
2 | COC1=CC(=O)C[C@@H](C)[C@]12Oc1c(Cl)c(OC)cc(OC)c1C2=O [Griseofulvin] | 0.223 ± 0.0068 | 0.2842 ± 0.002 | 0.2487 ± 0.002 | 0.208 ± 0.021 | 0.0853 ± 0.0022 | 0.135 ± 0.006 | 0.241 ± 0.051 | 0.385 ± 0.11 | 0.174 ± 0.0029 | 0.233 ± 0.022 | 0.514 ± 0.041 | 0.416 ± 0.013 | 0.21 ± 0.032
3 | Cc1c(NC(C)C)c(=O)n(-c2ccccc2)n1C [Isopyrin hydrochloride] | 0.2426 ± 0.0023 | 0.304 ± 0.017 | 0.265 ± 0.004 | 0.229 ± 0.0067 | 0.211 ± 0.0094 | 0.141 ± 0.0042 | 0.29 ± 0.04 | 0.429 ± 0.036 | 0.218 ± 0.019 | 0.268 ± 0.032 |  | 0.393 ± 0.0061 | 0.351 ± 0.016
4 | CCOc1ccc2nc(S(N)(=O)=O)sc2c1 [Ethoxzolamide] | 0.2066 ± 0.0019 | 0.247 ± 0.0061 | 0.227 ± 0.0027 | 0.177 ± 0.024 | 0.134 ± 0.0057 | 0.122 ± 0.0034 | 0.283 ± 0.04 | 0.368 ± 0.045 | 0.172 ± 0.0065 | 0.187 ± 0.017 |  | 0.426 ± 0.0093 | 0.214 ± 0.13
5 | CC(N)C12CC3CC(CC(C3)C1)C2 (stereo unspecified) [Rimantadine Hydrochloride] | 0.228 ± 0.0089 | 0.293 ± 0.0047 | 0.2629 ± 0.0005 | 0.207 ± 0.025 | 0.18 ± 0.0024 | 0.151 ± 0.006 | 0.209 ± 0.019 | 0.497 ± 0.07 | 0.195 ± 0.021 | 0.232 ± 0.025 | 0.583 ± 0.077 | 0.407 ± 0.009 | 0.345 ± 0.011
6 | O=C(O)CCNC(=O)c1ccc(/N=N/c2ccc(O)c(C(=O)O)c2)cc1 [Balsalazide Sodium] | 0.276 ± 0.0079 | 0.318 ± 0.0085 | 0.2664 ± 0.0024 | 0.213 ± 0.0045 | 0.206 ± 0.0036 | 0.138 ± 0.0021 | 0.252 ± 0.008 | 0.434 ± 0.012 | 0.232 ± 0.0039 | 0.241 ± 0.014 | 0.465 ± 0.057 | 0.394 ± 0.035 | 0.378 ± 0.014
7 | NC(=O)NC1NC(=O)NC1=O (stereo unspecified) [Allantoin] | 0.253 ± 0.015 | 0.281 ± 0.017 | 0.258 ± 0.0083 | 0.244 ± 0.0082 | 0.173 ± 0.0071 | 0.142 ± 0.0025 | 0.375 ± 0.027 | 0.424 ± 0.028 | 0.192 ± 0.0069 | 0.276 ± 0.1 | 0.438 ± 0.049 | 0.41 ± 0.011 | 0.28 ± 0.14
8 | C[N+](C)(C)CCCCCC[N+](C)(C)C [Hexamethonium dibromide dihydrate] | 0.247 ± 0.0066 | 0.27 ± 0.018 | 0.245 ± 0.0047 | 0.191 ± 0.022 | 0.1745 ± 0.00064 | 0.138 ± 0.0063 | 0.344 ± 0.048 | 0.454 ± 0.015 | 0.205 ± 0.014 | 0.233 ± 0.042 |  | 0.425 ± 0.0087 | 0.384 ± 0.015
